High-throughput results (PubChem)
Rows were chosen to be rich in hits. Some 11% of all compounds tested hit in one or more screens of this group.
NPR1 antag: Natriuretic polypeptide receptor (hNpr1) antagonism - Primary qHTS | Atrial natriuretic peptide receptor 1 (Homo sapiens), P16066 | HEK293 hNpr1 GloSensor cGMP, ANP-stimulated luminescence | Potency, µM (titrated, usually from 46.3 µM), most hits filed as inhibitors | 1.6% of 76,000 active; calls by dose curve; note: nearly all actives have a fitted effect of over 60% in size
Target sequence (P16066 whole entry, looked up): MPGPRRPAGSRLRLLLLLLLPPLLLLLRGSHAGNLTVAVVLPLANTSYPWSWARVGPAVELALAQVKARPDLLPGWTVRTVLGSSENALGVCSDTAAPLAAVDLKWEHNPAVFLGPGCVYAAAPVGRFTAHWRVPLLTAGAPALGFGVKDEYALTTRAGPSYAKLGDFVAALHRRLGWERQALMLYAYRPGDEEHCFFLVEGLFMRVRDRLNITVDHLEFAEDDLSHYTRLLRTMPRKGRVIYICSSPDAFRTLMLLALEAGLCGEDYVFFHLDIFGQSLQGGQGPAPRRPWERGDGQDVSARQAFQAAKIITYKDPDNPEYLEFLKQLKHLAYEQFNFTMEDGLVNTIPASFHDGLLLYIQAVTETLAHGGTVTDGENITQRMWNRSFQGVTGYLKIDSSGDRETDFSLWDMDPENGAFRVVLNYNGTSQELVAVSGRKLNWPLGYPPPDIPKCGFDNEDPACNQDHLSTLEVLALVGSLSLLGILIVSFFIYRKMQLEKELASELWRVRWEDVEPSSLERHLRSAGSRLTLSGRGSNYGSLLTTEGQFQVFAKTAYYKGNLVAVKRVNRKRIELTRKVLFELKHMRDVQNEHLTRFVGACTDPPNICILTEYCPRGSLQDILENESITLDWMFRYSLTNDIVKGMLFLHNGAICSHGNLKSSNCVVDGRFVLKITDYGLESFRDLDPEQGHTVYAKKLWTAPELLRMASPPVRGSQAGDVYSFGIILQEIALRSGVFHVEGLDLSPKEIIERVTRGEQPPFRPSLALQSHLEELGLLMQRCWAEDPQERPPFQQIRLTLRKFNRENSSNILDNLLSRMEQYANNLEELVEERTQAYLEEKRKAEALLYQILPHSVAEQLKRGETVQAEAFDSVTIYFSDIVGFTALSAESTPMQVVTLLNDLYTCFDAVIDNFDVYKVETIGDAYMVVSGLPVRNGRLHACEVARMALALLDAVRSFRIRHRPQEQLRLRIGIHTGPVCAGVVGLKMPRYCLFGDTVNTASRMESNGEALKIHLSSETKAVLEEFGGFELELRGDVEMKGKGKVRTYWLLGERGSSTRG
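Compound pre-incubated 30 min at room temperature on GloSensor-loaded HEK293 cells stably carrying hNpr1 and the pGS-40F cGMP biosensor. Stimulation uses hNppA at 0.1 nM final; luminescence is taken at baseline and 20 min post-agonist.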
Luciferase inh: Firefly luciferase inhibition profiling of diverse chemical library using quantitative high-throughput screening; Luciferin 4-monooxygenase (Photinus pyralis), P08659; purified P. pyralis luciferase, luminescence, biochemical; Potency, µM (highest dose often 115 µM), usual class: inhibitors; 2.5% of 76,000 active; note: nearly all actives have a fitted effect of over 65% in size
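Purified 10nM P. pyralis luciferase with 10uM D-luciferin and 10uM ATP in 50mM Tris acetate pH 7.5, 10mM Mg acetate, 0.01% Tween-20, 0.05% BSA. qHTS titration; luminescence read by CCD imager.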
HEK cytotox: Cytotoxic Profiling in HEK 293 Cell Line of Diverse Libraries Using Quantitative High-Throughput Screening; HEK 293 viability, ATP luminescence (CellTiter-Glo), 48-72 h; Potency, µM (top dose mostly 115 µM), hits mostly inhibitors; 6.6% of 94,000 active; note: nearly all actives have a fitted effect of over 60% in size
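Read-out: CellTiter-Glo ATP luminescence. Cells: HEK 293, 250 cells/well. Exposure: 48 or 72 hr, 37 degree Celsius.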
3T3 cytotox: Cytotoxic Profiling in NIH 3T3 Cell Line of Diverse Libraries Using Quantitative High-Throughput Screening | NIH 3T3 viability, CellTiter-Glo ATP luminescence, 48-72 h | Potency, µM (doses to about 96.7 µM), hits mostly inhibitors | 4.3% of 94,000 active; note: nearly all actives have a fitted effect of over 55% in size
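Cytotoxicity is measured as loss of cellular ATP: NIH 3T3 cells (400/well) are exposed to compound for 48 or 72 hr at 37 °C, then CellTiter-Glo luminescence is imaged after 10 min at room temperature.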
Each line names hits and unclear results; the compound was inactive in the other large screens; ! = not active in a repeat. Unless noted, calls come from the whole dose curve; as a rule, active = well fitted curve in the direction sought with a large enough effect; inconclusive = small, poorly fitted or top-dose-only effect, or another doubt; inactive = no such curve, though single readings can be large; an effect the other way counts as inactive or inconclusive.

O=C1COc2ccc(-c3ccccc3)nc2CN1Cc1ccccc1	HEK cytotox 112µM, 3T3 cytotox inconclusive
OC(c1cccc(C(F)(F)F)c1)c1nc(Nc2cccnc2)n[nH]1 (stereo unspecified)	HEK cytotox inconclusive
CCc1ccc(CNC(=O)c2ccc3c(c2)N(CC)C2CCCCN2C3=O)cc1 (stereo unspecified)	HEK cytotox inconclusive, 3T3 cytotox inconclusive
COc1ccccc1CC(=O)N1CCN(c2cc(-c3ccccc3)[nH]n2)CC1	HEK cytotox 22.4µM, 3T3 cytotox inconclusive
COc1ccc(-c2ccc(C(=O)NCc3ccc4c(c3)OCO4)cc2)nn1	HEK cytotox inconclusive (no result: NPR1 antag, Luciferase inh)
Cc1ccccc1C(=O)N1CCC2(C1)C(=O)N(CCc1ccccc1)c1ccccc12 (stereo unspecified)	HEK cytotox 40µM!, 3T3 cytotox inconclusive
COCCN1Cc2nc(-c3ccc(OC)c(F)c3)ccc2OCC1=O	3T3 cytotox inconclusive
O=C(Nc1cnc(-c2ccc(C(F)(F)F)cc2)nc1)C1CCOC1 (stereo unspecified)	Luciferase inh 18µM, HEK cytotox inconclusive, 3T3 cytotox inconclusive
CN1C[C@@H](NC(=O)c2ccccn2)C[C@H]1c1nc(-c2ccc(Cl)cc2)no1	Luciferase inh 70.8µM, HEK cytotox 89.1µM, 3T3 cytotox inconclusive
COc1ccc(CC(=O)N[C@H]2C[C@@H](c3nc(-c4ccc5ccccc5c4)no3)N(C)C2)cc1	Luciferase inh 40µM
CC(C)N[C@H]1CC(C)(C)[C@@H]2C[C@@](C)(O)CC[C@]12CCC(=O)NCCc1c[nH]c2ccccc12	HEK cytotox inconclusive, 3T3 cytotox inconclusive
Clc1ccc(NCCN2CCCC2)cc1	none (no result: NPR1 antag, Luciferase inh)
COc1ccc(NC(=O)c2cccc3c2CCN3C(=O)Nc2ccc(F)cc2)cc1	Luciferase inh inconclusive, HEK cytotox inconclusive
O=C(NCC1CCCO1)C1CCN(C(=O)c2ncn3c2COC(c2ccc(F)cc2)C3)CC1 (stereo unspecified)	Luciferase inh 40µM
COc1ccc(-c2cc(C[C@H]3CNCC[C@H]3CC(=O)NCc3ccccc3)no2)cc1	HEK cytotox 89.1µM, 3T3 cytotox 112µM
CCCc1noc(-c2ccn3c(CNC(=O)c4cccc(Cl)c4)nnc3c2)n1	none
Cc1cc(C)cc(-c2ccccc2CN)c1	HEK cytotox 112µM, 3T3 cytotox inconclusive (no result: NPR1 antag, Luciferase inh)
COc1ccc(C(=O)Nc2ccc([C@H]3OCC(=O)N(C(C)C)[C@@H]3CO)cc2)cc1	Luciferase inh 25µM, HEK cytotox inconclusive, 3T3 cytotox inconclusive
C=CCOC(=O)C1=C(C)N=C2SC=C(CC(=O)NCC(C)C)N2C1c1ccccc1Cl (stereo unspecified)	NPR1 antag inconclusive, HEK cytotox inconclusive
Cc1ccc(-c2noc([C@@H]3C[C@@H](O)CN3Cc3ncc[nH]3)n2)cc1F	Luciferase inh 25.1µM, HEK cytotox inconclusive, 3T3 cytotox inconclusive
O=C(c1cccc(O)c1)N1CC(CNc2ccccc2)C2(C1)CN(c1ccccc1)C2 (stereo unspecified)	HEK cytotox 63.1µM, 3T3 cytotox 50.1µM
O=C(CCc1ccc(O)cc1)N1CCN(Cc2ccccc2)CC(O)C1 (stereo unspecified)	none
COc1ccc(OC)c(CN2CCNc3cc(-c4ccccc4)ncc3C2)c1	Luciferase inh 40µM, HEK cytotox 112µM, 3T3 cytotox inconclusive
CCCCOc1ccc(C(=O)N2CCC[C@H]2c2nc(-c3ccc(C)cc3)no2)cc1	HEK cytotox 22.4µM, 3T3 cytotox 35.5µM
COc1ccc(C(=O)Nc2ccc3c(c2)CN(Cc2ccccc2Cl)C(=O)C(C)O3)cc1OC (stereo unspecified)	HEK cytotox inconclusive, 3T3 cytotox inconclusive
O=C(O)c1ccc(CN2CCOC[C@H]2c2ncc(-c3ccc(F)cc3)[nH]2)cc1	3T3 cytotox inconclusive
CCCn1ncc(CN(C)CC2CCN(CCc3ccc(Cl)cc3)CC2)c1C	HEK cytotox 22µM, 3T3 cytotox 35µM
CCN(CC)C(=O)C[C@@H]1CCNC[C@@H]1Cc1cc(-c2ccccn2)on1	none
O=[N+]([O-])c1cccc(-c2noc([C@@H]3C[C@@H](O)CN3Cc3ccccc3)n2)c1	none
CN(c1ccc(Cl)c(Cl)c1)C1CNC1	HEK cytotox 112µM, 3T3 cytotox 100µM (no result: NPR1 antag, Luciferase inh)
COc1ccc(-c2noc(-c3nc(-c4ccccn4)no3)n2)cc1	none
O=C(Cc1ccc(F)cc1)N1CCC2(CC1)Cc1ccccc1NC2=O	NPR1 antag inconclusive
